Assay results taken from PubChem BioAssay.
Activity calls are given as the source filed them.

Assays:
[1] = system: Plasmodium falciparum Sir2 (PF13_0152, Sir2A); test: pfSir2 binders on small-molecule microarrays, primary screen, biochemical, small-molecule microarray, 635 nm fluorescence (AID 1098); conditions: small-molecule microarray binding, fluorescence 635 nm; higher = more signal;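 further: score merges spot fluorescence intensity with its signal-to-noise ratio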
[2] = small-molecule microarray binders of probe aDKK1, primary screen, biochemical, biotinylated probe, 635/667 nm fluorescence (AID 1099); conditions: higher = more signal;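 further: score merges 667nm spot fluorescence with signal to noise across triplicate slides; reference of the scale not given here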
[3] = small-molecule microarray binders of probe aCHRDL2, primary screen, biochemical, biotinylated probe, 635/667 nm fluorescence (AID 1100); conditions: higher = more signal
[4] = splicing luciferase reporter signal modulators, primary screen, spliceosome inhibition project, cell-based, HEK293, splice +/- reporter (AID 1101); conditions: luminescence, 24 h, higher = more signal, called active from +8 up or from −8 down;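 further: HEK293 cells carrying a splicing-competent luciferase reporter gene; test concentration not given here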
[5] = molecular target: Fibroblast growth factor 10 (Homo sapiens) (UniProt O15520); test: FGF10 binders on small-molecule microarrays, primary screen, biochemical, small-molecule microarray, 635 nm fluorescence (AID 1102); conditions: FGF10 binding, fluorescence 635 nm, higher = more signal
[6] = system: glycogen synthase kinase-3 (GSK3A per assay name; protocol says GSK3B); test: GSK3 binders on small-molecule microarrays, primary screen, biochemical, small-molecule microarray, 635 nm fluorescence, GSK3A (AID 1103); conditions: small-molecule microarray binding, fluorescence 635 nm; higher = more signal; further: the record names both GSK3A and GSK3B
[7] = molecular target: Epidermal growth factor receptor (Homo sapiens) (UniProt P00533); test: EGFR binders on small-molecule microarrays, primary screen, biochemical, small-molecule microarray, 635 nm fluorescence (AID 1104); conditions: EGFR binding, higher = more signal;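 further: score merges 667 nm emission intensity with spot signal to noise over triplicate slides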
[8] = molecular target: Follistatin-related protein 3 (Homo sapiens) (UniProt O95633); test: FSTL3 binders on small-molecule microarrays, primary screen, biochemical, small-molecule microarray, 635 nm fluorescence (AID 1105); conditions: FSTL3 binding, higher = more signal;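 further: score merges emission near 667 nm and signal to noise per printed spot across three slides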
[9] = molecular target: Dickkopf-related protein 1 (Homo sapiens) (UniProt O94907); test: DKK1 binders on small-molecule microarrays, primary screen, biochemical, small-molecule microarray, 635 nm fluorescence scan (AID 1106); conditions: DKK1 binding, higher = more signal;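 further: score merges emission near 667 nm with signal to noise over three replicate slides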
[10] = system: Inhibin beta A chain (activin A); test: INHBA (activin A) binders on microarrays, primary screen, biochemical, small-molecule microarray, 635 nm fluorescence scan (AID 1107); conditions: small-molecule microarray binding, higher = more signal;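 further: mouse activin A protein probed at 4.33 µg/mL on printed slides; score merges bound-protein fluorescence near 667 nm with spot signal-to-noise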

Dickkopf-related protein 1 (Homo sapiens), sequence (O94907 whole entry, looked up): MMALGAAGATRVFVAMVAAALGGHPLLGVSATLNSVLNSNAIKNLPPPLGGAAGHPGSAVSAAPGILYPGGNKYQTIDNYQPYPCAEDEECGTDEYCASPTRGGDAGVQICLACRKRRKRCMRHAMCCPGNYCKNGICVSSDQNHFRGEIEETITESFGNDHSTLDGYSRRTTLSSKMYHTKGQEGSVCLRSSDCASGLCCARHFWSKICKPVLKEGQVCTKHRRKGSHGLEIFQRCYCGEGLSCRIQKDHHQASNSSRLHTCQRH
Fibroblast growth factor 10 (Homo sapiens), sequence (O15520 whole entry, looked up): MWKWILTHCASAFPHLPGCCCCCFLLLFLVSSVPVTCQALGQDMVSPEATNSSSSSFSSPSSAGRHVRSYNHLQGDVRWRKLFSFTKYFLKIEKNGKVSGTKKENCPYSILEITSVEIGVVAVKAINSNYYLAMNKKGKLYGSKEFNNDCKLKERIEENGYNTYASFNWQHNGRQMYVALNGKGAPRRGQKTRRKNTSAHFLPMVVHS
Follistatin-related protein 3 (Homo sapiens), sequence (O95633 whole entry, looked up): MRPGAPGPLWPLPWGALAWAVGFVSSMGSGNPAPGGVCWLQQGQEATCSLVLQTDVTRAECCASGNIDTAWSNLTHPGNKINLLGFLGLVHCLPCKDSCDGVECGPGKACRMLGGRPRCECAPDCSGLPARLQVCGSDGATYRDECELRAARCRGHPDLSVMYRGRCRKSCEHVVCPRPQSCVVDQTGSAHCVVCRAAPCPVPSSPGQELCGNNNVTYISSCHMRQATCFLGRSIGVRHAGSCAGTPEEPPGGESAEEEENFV
Epidermal growth factor receptor (Homo sapiens), sequence (P00533 whole entry, looked up): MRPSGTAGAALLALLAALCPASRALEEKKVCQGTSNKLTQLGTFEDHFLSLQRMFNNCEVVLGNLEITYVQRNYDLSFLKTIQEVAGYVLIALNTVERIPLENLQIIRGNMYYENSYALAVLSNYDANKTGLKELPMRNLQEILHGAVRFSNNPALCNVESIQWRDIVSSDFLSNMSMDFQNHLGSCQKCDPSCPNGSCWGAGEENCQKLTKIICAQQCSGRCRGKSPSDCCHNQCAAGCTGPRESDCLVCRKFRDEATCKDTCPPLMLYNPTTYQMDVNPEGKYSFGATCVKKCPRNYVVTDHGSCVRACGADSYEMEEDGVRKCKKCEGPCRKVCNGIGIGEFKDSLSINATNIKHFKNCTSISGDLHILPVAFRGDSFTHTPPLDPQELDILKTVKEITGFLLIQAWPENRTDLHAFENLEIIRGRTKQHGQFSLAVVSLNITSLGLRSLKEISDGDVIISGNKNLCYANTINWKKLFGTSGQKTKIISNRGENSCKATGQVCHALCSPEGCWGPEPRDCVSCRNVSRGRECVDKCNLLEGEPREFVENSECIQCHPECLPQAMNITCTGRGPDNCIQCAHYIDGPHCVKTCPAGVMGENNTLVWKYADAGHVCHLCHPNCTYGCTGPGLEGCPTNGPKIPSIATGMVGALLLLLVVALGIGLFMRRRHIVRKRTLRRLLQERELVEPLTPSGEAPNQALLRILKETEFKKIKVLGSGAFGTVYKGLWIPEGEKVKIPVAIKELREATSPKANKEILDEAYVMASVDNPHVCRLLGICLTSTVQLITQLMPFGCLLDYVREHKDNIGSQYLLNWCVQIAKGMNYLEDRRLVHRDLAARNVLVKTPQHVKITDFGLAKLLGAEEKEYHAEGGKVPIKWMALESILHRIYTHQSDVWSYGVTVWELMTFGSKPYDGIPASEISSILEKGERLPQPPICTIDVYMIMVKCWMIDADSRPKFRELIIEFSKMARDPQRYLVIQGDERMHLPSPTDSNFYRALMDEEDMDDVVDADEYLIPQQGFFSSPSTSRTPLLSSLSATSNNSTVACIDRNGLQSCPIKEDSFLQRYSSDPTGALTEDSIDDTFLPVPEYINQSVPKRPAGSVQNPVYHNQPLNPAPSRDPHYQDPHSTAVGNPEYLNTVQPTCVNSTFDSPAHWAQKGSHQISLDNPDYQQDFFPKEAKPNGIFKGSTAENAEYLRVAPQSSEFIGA

| Compound | composite z-score [1] | composite z-score [2] | composite z-score [3] | z-score [4] | composite z-score [5] | composite z-score [6] | composite z-score [7] | composite z-score [8] | composite z-score [9] | composite z-score [10] |
| --- | --- | --- | --- | --- | --- | --- | --- | --- | --- | --- |
| C=C(/C(=C/C[C@@H](OC(C)=O)c1ccc(CO)o1)c1cnc2ccccc2c1)C(C)C | 1.18 | -0.198 | -0.541 | -0.541 (inactive) | 1.66 | 1.32 | 0.792 | 1.45 | 1.24 | 1.39 |
| CN(C)CCCCCCNC(=O)[C@@H]1C[C@@H]2C(=O)N[C@@H](Cc3ccccc3)C(=O)N2[C@@H]1c1cccc(OCCO)c1 | 1.12 | 0.182 | 0.635 | -0.326 (inactive) | 0.393 | 1.31 | 0.464 | 0.721 | 0.872 | 0.728 |
| C=CCOC(=O)[C@@H]1[C@H]2C(=O)O[C@H](c3ccccc3)[C@H](c3ccccc3)N2[C@H](c2ccc(OCCOC(=O)[C@H]3C[C@H]4C(=O)N[C@@H](Cc5ccccc5)C(=O)N4[C@H]3c3ccc(O)cc3)cc2)[C@@]12C(=O)Nc1ccc(I)cc12 | 1.54 | 0.232 | 0.163 | 0.00712 (inactive) | 1.22 | 1.33 | 0.906 | 1.29 | 1.26 | -0.418 |
| C=CCC(OC(C)=O)[C@@H]1[C@@H](N(Cc2cc3ccccc3o2)C(=O)c2cccc3ccccc23)c2cc(OCCCO)ccc2N1C(=O)Cc1ccc(OC)cc1 (stereo not given in full) | 0.495 | 0.136 | 0.0527 | -1.04 (inactive) | 0.568 | 0.12 | 0.24 | 0.579 | 0.429 | 1.2 |
| C=C(CCCC)C(=O)CC[C@@H](OC(=O)c1ccccc1-c1ccccc1C(=O)O)c1ccc(CO)o1 | 0.628 | -0.0075 | -0.301 | 0.716 (inactive) | 1.22 | 1.1 | -0.183 | 0.818 | 1.03 | 1.01 |
| [N-]=[N+]=NCc1ccccc1[C@H]1OC(c2ccc(OCCCO)cc2)=N[C@@]1(Cc1ccccc1)C(=O)O | 0.208 | 0.213 | 0.884 | -1.01 (inactive) | 0.621 | 0.51 | 0.0378 | 0.47 | -0.213 | 1.25 |
| C/C=C/[C@H](CCn1cc([C@H](O)c2ccccc2)nn1)[Si](C)(C)c1ccc(OC)cc1 | 0.0765 | -0.49 | 0.503 | 0.264 (inactive) | -0.607 | -0.855 | -1.52 | -1.72 | -0.338 | -0.343 |
| Cc1ccc(C(C)CC(O)C2C=CC3C(=O)NC(=O)C3N2Nc2ccccn2)o1 (stereo not given) | 1.22 | 0.182 | -0.0866 | 0.802 (inactive) | 0.228 | 0.309 | 0.401 | 0.506 | 0.906 | 1.25 |
| COCCOC(=O)N1C(=O)[C@@]2(c3ccccc31)[C@H](c1ccc(O)cc1)N1[C@H](c3ccccc3)[C@H](c3ccccc3)OC(=O)[C@H]1[C@@H]2C(N)=O | 0.394 | -0.374 | 0.679 | 0.435 (inactive) | -0.422 | -1.11 | -0.608 | -0.821 | -1.17 | -0.249 |
| O=C1OCC=C[C@H]2OC34C=CCN(c5ccc(Cl)cc5)C(=O)[C@H]3N(CCCO)C(=O)[C@@H]4[C@@H]12 (stereo not given in full) | -0.0096 | -0.477 | 0.673 | -0.915 (inactive) | -0.742 | -1.19 | -0.781 | -0.551 | -1.32 | 1.23 |
| O=C(NCc1ccccc1)[C@@H]1c2ccccc2C(=O)N(C2CCCCC2)[C@H]1c1ccc(CO)cc1 | 0.88 | -0.709 | 0.0028 | 0.365 (inactive) | 0.686 | 0.0662 | -0.241 | 0.707 | -0.327 | -0.224 |
| CO[C@H]1O[C@H](CO)[C@@H](OC(=O)Nc2ccccc2-c2ccccc2)[C@H](OC(=O)Nc2ccccc2-c2ccccc2)[C@H]1OC(=O)Nc1ccccc1-c1ccccc1 | 1.54 | 0.677 | 0.607 | -0.316 (inactive) | 1.4 | 1.35 | 0.197 | 1.36 | 0.289 | 0.628 |
| CCCCC(=O)N(Cc1ccccc1F)[C@@H]1CC(C(=O)NCCO)=C[C@H](Oc2c(I)cc(CO)cc2OC)[C@H]1O | 1.09 | -0.22 | -0.327 | -0.0457 (inactive) | 1.46 | 1.34 | 0.91 | 1.13 | 1.96 | 0.535 |
| C#C[C@H](O[Si](C#CCCCCCC)(C(C)C)C(C)C)c1ccccc1 | -0.369 | -0.109 | -0.132 | -0.22 (inactive) | -0.0831 | 0.173 | -0.33 | -0.215 | -0.169 | 0.168 |
| O=c1cccc(-c2ccc3ccccc3c2)o1 | -0.271 | 0.216 | 0.591 | -0.823 (inactive) | -0.0487 | -0.964 | 0.0697 | -0.0172 | -0.139 | 1.15 |
| OCCCc1cc[n+](Cc2cccc(OC(F)(F)F)c2)cc1 | 1.67 | 0.237 | 0.526 | -0.109 (inactive) | 0.0895 | 0.873 | 0.0648 | 1.03 | 0.346 | 1.14 |
| O=C(NCC(O)CO)[C@@]1(Cc2ccccc2)N=C(c2ccc(OCCCO)cc2)O[C@H]1c1ccccc1 (stereo not given in full) | 0.616 | 1.15 | 1.36 | -0.395 (inactive) | 0.698 | 0.591 | -1.2 | -0.378 | -0.72 | 0.661 |

| Compound | composite z-score [1] | composite z-score [2] | composite z-score [3] | z-score [4] | composite z-score [5] | composite z-score [6] | composite z-score [7] | composite z-score [8] | composite z-score [9] | composite z-score [10] |
| --- | --- | --- | --- | --- | --- | --- | --- | --- | --- | --- |
| Cn1c2c(c3ccccc31)C(=O)C1NC2C=CC1(C)C(=O)OCc1ccccc1 (stereo not given) | 1.15 | 0.347 | 1.26 | 0.167 (inactive) | -0.667 | -0.788 | -1.57 | -1.58 | -2.53 | 0.674 |
| COCC1=C([C@H](O)CCc2ccccc2)[C@H](CO)[C@@H]2C(=O)N(Cc3ccccc3)C(=O)[C@@H]2C1 | -0.0333 | -0.253 | -0.25 | 0.212 (inactive) | 0.438 | 0.0321 | 0.313 | 0.265 | 0.391 | 0.554 |
| C=CCOC(=O)[C@H]1[C@@H]2C(=O)O[C@@H](c3ccccc3)[C@@H](c3ccccc3)N2[C@@H](c2ccc(OCCOC(=O)[C@@H]3C[C@@H]4C(=O)NCC(=O)N4[C@@H]3c3ccc(O)cc3)cc2)[C@]12C(=O)Nc1ccc(I)cc12 | 1.49 | -0.106 | 0.0065 | -0.0179 (inactive) | 1.2 | 1.3 | 1.14 | 1.34 | 0.873 | 0.141 |
| C#C[C@H]1Oc2ccccc2S(=O)(=O)N2CCC[C@@H]12 | 0.578 | -0.215 | -0.0688 | 0.724 (inactive) | -0.0502 | 0.0695 | 0.354 | 0.712 | 1.29 | 1.74 |
| C[n+]1ccc2ccc(O)cc2c1 | -0.0574 | -0.147 | -0.444 | 0.526 (inactive) | 1.07 | 0.534 | 1.19 | 1.45 | 1.31 | 1.53 |
| CCCNC(=O)[C@@]1(C)c2ccccc2C(=O)N(Cc2ccc(OC(F)(F)F)cc2)[C@H]1c1ccc(CO)cc1 | 1.57 | 0.0743 | 0.666 | -0.129 (inactive) | 0.0672 | 0.0816 | -1.02 | -0.401 | -0.977 | 0.427 |
| COCCOC(=O)N1C(=O)[C@@]2(c3cc(C#CCC(C(=O)OC)C(=O)OC)ccc31)[C@H](c1ccc(OCCO)cc1)N1[C@H](c3ccccc3)[C@H](c3ccccc3)OC(=O)[C@H]1[C@@H]2C(=O)NC[C@H](O)c1ccccc1 | 1.52 | -0.405 | -0.189 | 0.0782 (inactive) | 1.5 | 1.3 | 0.586 | 1.29 | 0.356 | 0.094 |
| CC(C)OC(=O)C1=CCC(c2cccc(Cl)c2)O1 (stereo not given) | 1.58 | -0.306 | 0.461 | -2.49 (inactive) | -1.34 | -0.33 | -1.71 | -0.715 | -2.24 | -1.41 |
| O=C1OCCC/C=C\[C@H]2OC34C=CCN(CCN5CCOCC5)C(=O)[C@H]3N(CCO)C(=O)[C@@H]4C12 (stereo not given in full) | 1.66 | -0.214 | 0.0583 | -1.15 (inactive) | -0.506 | -0.707 | -0.676 | -1.14 | -0.507 | -0.68 |
| CCOC(=O)C1=CC[C@@H](c2ccccc2)N(S(=O)(=O)c2ccc(C)cc2)[C@H]1c1ccc(C#N)cc1 | 0.802 | 1.17 | 1.18 | -0.29 (inactive) | 0.278 | 1.29 | -0.18 | 0.272 | -0.972 | 0.676 |
| CC(C)(C)OC(=O)CC[C@@]1(C(N)=O)N=C(c2ccc(OCCCO)cc2)O[C@@H]1c1ccccc1N=[N+]=[N-] | 1.73 | 0.751 | 0.83 | -0.809 (inactive) | 1.46 | 1.22 | -0.0882 | 0.616 | -0.103 | 0.988 |
| COC(=O)[C@@]1(Cc2ccc(F)cc2)[C@H]2c3cc(C(=O)N(C)C)n(Cc4ccccn4)c3C[C@H]2CN1C(=O)c1ccccc1 | 1.19 | 1.37 | 1.14 | -2.82 (inactive) | 0.214 | 1.08 | 0.328 | 0.706 | 0.116 | 1.24 |
| C=CC[C@@]1(C(N)=O)N=C(c2ccc(OCCCO)cc2)O[C@@H]1c1ccccc1N=[N+]=[N-] | 1.61 | 1.36 | 1.14 | -0.0133 (inactive) | 0.63 | 0.649 | 0.0347 | 0.0562 | 1.16 | 1.38 |
| C=CCN1Cc2ccccc2C[C@]2(N=C(c3ccc(OCCCO)cc3)O[C@@H]2c2ccccc2)C1=O | 0.761 | -0.0119 | 0.311 | -1.44 (inactive) | 1.08 | 1.29 | 0.734 | 1.25 | 0.838 | 1.31 |
| O=C1C2C=CC(C(O)CCc3ccccc3)N(Nc3ccccc3)C2C(=O)N1c1ccccc1 (stereo not given) | 0.692 | 1.18 | 1.29 | 0.35 (inactive) | 0.714 | 1.26 | -0.0133 | 0.425 | -0.194 | 0.205 |
| O=C(NCC(F)(F)F)[C@@H]1c2ccccc2C(=O)N(Cc2ccccc2)[C@H]1c1ccc(CO)cc1 | 1.68 | 0.443 | 1.05 | 0.999 (inactive) | -0.308 | -0.409 | -1.31 | -1.12 | -1.46 | -0.296 |
| COc1ccc(C#Cc2ccc3c(c2)[C@]2(C(=O)N3)[C@H](c3ccc(OCCO)cc3)N3[C@H](c4ccccc4)[C@H](c4ccccc4)OC(=O)[C@H]3[C@@H]2C(=O)Nc2nc3ccccc3s2)cc1 | 1.29 | 0.771 | 0.72 | 3.63 (inactive) | 1.3 | 1.29 | 0.655 | 1.38 | 0.618 | 0.331 |
